Reference: the supplement of paper PMC6555819

Columns and labels:
Test in all cases: PBM binding z-score (relative to random genomic background probes); higher = stronger binding; sequences stand for … in GC…GCGATTGACAGCGTAGAATGAAGG
[1] = system: FXR:RXRa (NR concentration 270 nM, RXRa partner concentration 90 nM)
Summary of the method: (§1)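 Antibodies against each partner of ligand-free nuclear receptor dimers (one per run) detected binding on custom Agilent 4×180K protein-binding microarrays after 1 h incubation. The double-stranded probes had 34-nt variable regions carrying direct-repeat seeds, single-nucleotide variants, half-site ablations and random human genomic background sequences. Binding z-scores, from regression-normalized fluorescence, use the random background probes as reference.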

[2] = system: LXRa:RXRa (NR concentration 270 nM, RXRa partner concentration 90 nM)
Summary of the method: as §1

[3] = system: LXRa homodimer (NR concentration 270 nM)
Summary of the method: as §1

[4] = system: LXRb:RXRa (NR concentration 270 nM, RXRa partner concentration 90 nM)
Summary of the method: as §1

[5] = system: PPARa:RXRa (NR concentration 270 nM, RXRa partner concentration 90 nM)
Summary of the method: as §1

[6] = system: PPARg:RXRa (NR concentration 180 nM, RXRa partner concentration 90 nM)
Summary of the method: as §1

[7] = system: PPARg:RXRa 270nM:90nM, anti-RXR (NR concentration 270 nM, RXRa partner concentration 90 nM)
Summary of the method: as §1

[8] = system: PPARg:RXRa 30nM:10nM, anti-RXR (NR concentration 30 nM, RXRa partner concentration 10 nM)
Summary of the method: as §1

[9] = system: PPARg:RXRa 90nM:30nM, anti-RXR (NR concentration 90 nM, RXRa partner concentration 30 nM)
Summary of the method: as §1

[10] = system: PPARg:RXRa DBDmut IVT, anti-RXR (DBD mutation: RXRa K156A/R161A, NR concentration 270 nM, RXRa partner concentration 90 nM)
Summary of the method: as §1

[11] = system: PPARg:RXRa IVT, anti-PPARg (NR concentration 270 nM, RXRa partner concentration 90 nM)
Summary of the method: as §1

[12] = system: PPARg homodimer (NR concentration 180 nM)
Summary of the method: as §1

[13] = system: PXR:RXRa (NR concentration 270 nM, RXRa partner concentration 90 nM)
Summary of the method: as §1

[14] = system: PXR homodimer (NR concentration 270 nM)
Summary of the method: as §1

[15] = system: RARa:RXR (NR concentration 270 nM, RXRa partner concentration 90 nM)
Summary of the method: as §1

[16] = system: RARa homodimer (NR concentration 270 nM)
Summary of the method: as §1

[17] = system: RARb:RXRa (NR concentration 270 nM, RXRa partner concentration 90 nM)
Summary of the method: as §1

Sequence	PBM binding z-score [1]	PBM binding z-score [2]	PBM binding z-score [3]	PBM binding z-score [4]	PBM binding z-score [5]	PBM binding z-score [6]	PBM binding z-score [7]	PBM binding z-score [8]	PBM binding z-score [9]	PBM binding z-score [10]	PBM binding z-score [11]	PBM binding z-score [12]	PBM binding z-score [13]	PBM binding z-score [14]	PBM binding z-score [15]	PBM binding z-score [16]	PBM binding z-score [17]
CCTAGTAGGTTACGAGGGGGCATTCAGTGCGAAT	3.31	7.55	1.8	6.51	4.13	5.11	5.4	2.24	4.28	6.21	6.3	3.88	5.02	6.19	2.97	1.46	2.32
CCGAGTAGGTTACGAGGTGGCATTCAGTGCGAAT	0.103	2.1	-0.445	0.601	1.61	1.79	2.03	0.157	1.16	4.75	3.92	0.24	0.618	-0.0659	0.472	-0.0316	1.03
TCGAGTAGGGTACGGGGGCATTCAGGGATGAAGA	2.34	2.37	0.643	4.6	3.09	4.1	4.09	3.19	3.84	4.21	5.82	1.54	3.3	1.96	2.86	0.475	2.37
CCGAGTAGGTTACGAGGGGGCATTGAGTGCGAAT	2.26	7.11	1.25	6.12	3.55	2.61	3.24	1.03	2.58	4.78	4.42	1.95	5.05	8.74	2.91	0.485	2.02
CTATGTAGGTTAAGGGGGTCATTCTGTTTGAAAG	4.82	4.99	2.88	6.33	5.95	8.35	7.68	6	7.63	6.99	7.55	3.03	5.44	3.94	5.46	1.35	3.47
CCGAGTAGGTTACGAGCGGGCATTCAGTGCGAAT	0.242	7.14	0.879	4.08	0.9	0.617	0.819	-0.546	0.27	4.42	2.97	0.117	1.73	0.506	0.0464	-0.596	0.908
CCGAGTAGGTTACCAGGGGGCATTCAGTGCGAAT	2.76	7.81	3.59	6.85	3.43	2.1	3.31	0.696	2.27	3.65	4.24	1.99	4.73	5.81	2.91	0.502	2.33
TCGAGTAGGTTACGGGGGCATACAGGGATGAAGA	2.72	2.52	0.664	4.86	4.48	6.1	5.69	3.56	5.05	5.24	5.71	3.33	2.97	1.54	3.27	0.305	2.65
TCGAGTAGGTGACGGGGGCATTCAGGGATGAAGA	2.66	2.37	0.394	4.6	3.82	5.16	5.26	3.32	4.67	5.39	6.13	2.07	3.15	1.91	2.63	0.214	2.45
CTATGTAGGTTAAGGGGGTCGTTCAGTTTGAAAG	2.32	2.72	0.932	5.37	5.33	7.56	7.03	4.96	6.85	7.46	7.3	2.23	3.86	6.99	3.39	1.49	2.37
CCGAGTAGGTTAAGAGGGGGCATTCAGTGCGAAT	3.24	6.72	1.5	5.79	3.21	1.93	3.19	0.978	2.43	4.47	4.75	2.41	4.95	6.8	2.7	1.37	2.28
CCGAGTGGGTTACGAGGGGGCATTCAGTGCGAAT	2.73	6.93	0.977	5.8	3.08	1.75	2.54	0.567	1.74	3.36	3.81	1.4	4.8	5.23	2.53	-0.433	1.65
CCGAGTAGGTTACGAGGGGGCATTCCGTGCGAAT	2.81	7.17	1.62	6.21	3.36	1.77	2.96	0.628	1.69	4.52	4.42	1.68	4.37	0.912	2.94	0.747	2
CCGAGTAGGGTACGAGGGGGCATTCAGTGCGAAT	1.83	4.84	0.674	4.44	2.53	0.709	1.58	0.0374	1.17	2.87	3.56	0.861	3.15	3.37	1.71	-0.0964	1.36
CCGAGTAGGTTACGAGGGGGCAATCAGTGCGAAT	2.55	6.66	0.917	6.01	3.34	2.49	3.24	0.613	2.21	4.92	4.42	2.06	4.26	2.9	2.87	0.639	2.16
CTATGTCGGTTAAGGGGGTCATTCAGTTTGAAAG	4.86	5.24	4.38	6.42	5.65	5.4	6.26	3.98	5.7	4.49	5.96	6.84	5.84	8.33	5.76	4.21	3.57
CCGAGTAGGTTAGGAGGGGGCATTCAGTGCGAAT	2.47	4.27	1.19	5.24	2.86	1.74	2.65	1.44	2.24	3.01	4.36	2.59	4.53	6.27	2.88	0.952	2.06

Sequence	PBM binding z-score [1]	PBM binding z-score [2]	PBM binding z-score [3]	PBM binding z-score [4]	PBM binding z-score [5]	PBM binding z-score [6]	PBM binding z-score [7]	PBM binding z-score [8]	PBM binding z-score [9]	PBM binding z-score [10]	PBM binding z-score [11]	PBM binding z-score [12]	PBM binding z-score [13]	PBM binding z-score [14]	PBM binding z-score [15]	PBM binding z-score [16]	PBM binding z-score [17]
CTATGTAGGTTAAGGGGGTCATTCACTTTGAAAG	5.19	5.06	2.92	6.16	5.91	8.46	8.03	5.89	8.28	7.7	7.41	3.47	5.59	4.83	5.77	1.84	3.4
CCGAGTAGGTTACGAGAGGGCATTCAGTGCGAAT	1.04	7.41	2.68	5.96	2.19	1.48	1.64	-0.24	0.958	4.61	3.37	2.29	5.07	6.97	2.08	-0.345	1.66
TCGAGTAGGTTAGGGGGGCATTCAGGGATGAAGA	3.28	3.15	1.42	5.64	3.3	5.66	4.97	3.63	5.01	4.38	5.24	2.84	3.99	3.93	3.47	2.35	3.15
CTATGTAGGTTAAGGGGGGCATTCAGTTTGAAAG	3.22	3.64	1.74	6.04	4.85	8.88	7.37	6.02	7.7	7.45	7	3.9	4.18	8.89	2.96	3.91	3.35
CCGAGTAGGTTACGAAGGGGCATTCAGTGCGAAT	0.672	6.11	-0.15	4.02	1.83	1.04	1.55	-0.292	0.939	4.07	3.33	0.383	2.86	1.4	1.04	0.184	1.56
TCGAGTAAGTTACGGGGGCATTCAGGGATGAAGA	1.79	1.83	0.43	4.1	2.64	1.06	1.98	1.45	1.77	1.55	3.02	0.93	2.63	1.19	2.22	0.119	1.34
CTATGTAGGTTAAGGGGGTCAATCAGTTTGAAAG	4.51	4.86	1.5	5.67	5.86	8.09	7.41	5.18	7.66	7.42	7.48	2.63	5.16	7.48	5.23	0.971	3.41
TCGAGTAGGTTACGGGGGCATTCAAGGATGAAGA	2.72	3.01	0.487	4.72	4.27	6.08	5.8	3.65	4.94	4.93	6	1.38	3.1	1.06	3.21	0.0228	2.59
CTATGTAGGTTAAGGGCGTCATTCAGTTTGAAAG	0.15	0.294	-0.263	0.367	3.53	5.29	5.64	3.36	5.17	7.33	6.94	1.62	0.377	0.443	0.584	-0.284	1.27
CCGAGTAGGTTACGCGGGGGCATTCAGTGCGAAT	3.18	6.77	1.34	6.01	3.32	2.36	3.3	1.11	2.24	4.28	4.82	1.38	5.72	7.61	3.67	0.0169	2.29
TCGATTAGGTTACGGGGGCATTCAGGGATGAAGA	3.28	3.73	1.5	5.59	4.45	5.21	5.33	4.89	5.46	5.15	5.84	2.49	3.63	2.83	3.51	1.32	3.28
CTATGTAGGTTAAGGGGATCATTCAGTTTGAAAG	0.585	0.973	0.126	2	3.77	5.97	5.5	3.3	4.86	7.23	6.92	1.89	1.01	0.432	0.816	0.323	1.05
CTATGTAGGTTAAGGGGGTCATGCAGTTTGAAAG	5.42	4.98	1.95	6.22	6.35	9.11	8	6.71	8.07	7.51	7.75	4.7	5.74	8.41	6	1.78	3.79
TCGAGTTGGTTACGGGGGCATTCAGGGATGAAGA	2.61	2.2	0.889	4.62	2.89	1.84	2.84	2.24	2.63	2.18	3.75	1.79	3.22	3.31	2.3	0.444	1.97
CTATGTAGGTTAAGGGGGTCATTCATTTTGAAAG	4.9	4.91	3.28	6.23	5.9	8.6	7.7	6.27	7.77	7.22	7.67	2.86	5.45	5.06	5.94	1.58	3.38
TCGAGTAGGTTACGGGGGCATGCAGGGATGAAGA	2.17	2.53	0.37	4.94	4.27	6.15	5.69	3.6	4.99	5.07	5.87	1.59	2.75	0.876	2.91	0.522	2.5
